This is a sample that favours compounds with a hit; in the whole collection about 7% have one here.
S2 tox: viability counter-screen for ATXN expression inhibitors | 400,000 compounds, 0.49% hits | AID 651635 | S2 cells (HEK-293 line with an ATXN2-luciferase reporter) viability, CellTiter-Fluor protease fluorescence, 24 h | Potency, µM (top dose mostly 56.7 µM), most hits filed as cytotoxic; further: potency means the concentration at half of the fitted maximal effect; nearly all actives have a fitted effect of over 40% in size
IL1B secr inh: inflammasome signaling inhibition, IL-1 beta readout. THP-1 LPS/ATP IL-1B secretion, AlphaLISA, 16 h; stronger effect = lower value. activity change, % at 57.5 µM. AID 743279. 360,000 compounds, 4.7% hits; in the data active means activity change below about -50%; inconclusive means mostly about -30% to -49%; further: on the % scale 0 is the no-effect control and ±100 the full control effect
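THP-1 cells pretreated 1 hr with compounds (up to 57.5 uM final), then stimulated with LPS (250 ng/mL final) plus ATP (1.25 mM final); secreted IL-1B measured by AlphaLISA after 16 hr, decreased signal indicating inhibition.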
Integrin act MD: activators of alpha7 integrin expression for muscular dystrophy; AID 624291; Potency, µM (highest dose often 38.3 µM), without a hit: top-dose activation, usual class: activators; 350,000 compounds, 0.064% hits; alpha7betagal myoblasts, beta-gal FDG fluorescence, 48 h;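 further: potency means the concentration at half of the fitted maximal effect; 100% = response of the positive control SU9516; nearly all actives have a fitted effect of over 60% in size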
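Alpha7betagal+/- myoblasts (passage 13) were plated 16-24 hr, then exposed to compounds (1:260 dilution of DMSO stock) for 48 hours at 37C. After MPER lysis, β-galactosidase reporter activity was read as FDG fluorescence (ex 480/em 540) after 30 minutes.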
ATXN2 expr inh: ATXN2 expression inhibition; HEK-293 ATXN2-luciferase reporter, luminescence, 24 h; Potency, µM (series often up to 57 µM), for the others: at the highest dose activity change, negative = inhibition, hits mostly inhibitors; 360,000 compounds, 0.72% hits; AID 1745845; further: potency means the concentration at half of the fitted maximal effect; on the % scale 0 is the no-effect control and ±100 the full control effect; nearly all actives have a fitted effect of over 55% in size
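ATXN2-luciferase reporter cells (luciferase flanked by upstream and downstream ATXN2 gene portions) were treated 24 h at 37 °C with compounds at up to 57 uM. SteadyGlo luminescence gave expression; GF-AFC fluorescence gave viability.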
D3 ag: activates the human D3 dopamine receptor. D3R DiscoveRx beta-arrestin cells, luminescence, 90 min. max activation, %. 410,000 compounds, 0.58% hits. AID 652048; in the data active means max activation above about 30%; further: 0% is about no effect
Target sequence (P35462 whole entry, looked up): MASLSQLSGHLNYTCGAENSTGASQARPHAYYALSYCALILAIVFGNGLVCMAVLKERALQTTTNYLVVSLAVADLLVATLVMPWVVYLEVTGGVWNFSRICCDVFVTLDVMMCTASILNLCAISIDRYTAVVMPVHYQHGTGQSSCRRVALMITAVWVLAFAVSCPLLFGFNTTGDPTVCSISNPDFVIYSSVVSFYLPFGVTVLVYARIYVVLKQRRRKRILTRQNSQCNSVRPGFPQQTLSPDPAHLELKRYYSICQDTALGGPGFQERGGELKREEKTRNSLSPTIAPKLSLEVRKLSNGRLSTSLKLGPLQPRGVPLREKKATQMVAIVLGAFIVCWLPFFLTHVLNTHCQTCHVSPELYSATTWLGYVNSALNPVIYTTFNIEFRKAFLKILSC
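Cells at 1500/well, incubated overnight, then treated with pinned compounds (dopamine as control) for 90 min at 37 degrees C. DiscoveRx reagent added for 30 - 60 minutes at room temperature; luminescence read.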
DRD3 antagonist: antagonists of human D3 dopamine receptor; D3R cells, DiscoveRx beta-arrestin luminescence, antagonist mode; stronger effect = lower value; max response, negative = inhibition, %; 360,000 compounds, 2.5% hits; AID 652054; in the data active means max response below about -50%; inconclusive means no clear call, values can overlap the other calls; further: on the % scale 0 is the no-effect control and ±100 the full control effect
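Cells plated overnight at 1500 cells/well, then exposed to library compounds with dopamine controls for 90 minutes at 37 degrees C. DiscoveRx reagent added for 30–60 minutes at room temperature; luminescence read, quantitative HTS format.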
* = called active by the depositor; i = inactive; ? = inconclusive; nt = no result shown. Unless noted, the call rests on the fitted dose curve; in most records, active means well fitted curve in the direction sought with a large enough effect; inconclusive means small, poorly fitted or top-dose-only effect, or another doubt; inactive means no such curve, though single readings can be large; an effect the other way counts as inactive or inconclusive.

SMILES | S2 tox | IL1B secr inh | Integrin act MD | ATXN2 expr inh | D3 ag | DRD3 antagonist
CCCc1ccc(OCC(O)CN2CCc3ccccc3C2)cc1 (stereo not given) | ? | -14 | 14% | nt | -19 | -94*
Cc1ccc2c(c1)sc(C)[n+]2CCCS(=O)(=O)[O-] | i | -1 | 0% | -5% | -22 | -86*
Cc1cc(Nc2ccc(Br)cc2)nc(-c2ccccc2O)n1 | ? | -24 | 12% | -13% | 12 | 4
CC1(O)N(Cc2ccccc2)C(=O)OC12CCCCC2 (stereo not given) | i | -24 | -6% | 2% | -16 | -18
O=C(Cn1ccccc1=O)c1cccs1 | i | 20 | 17% | 5% | 7 | 4
COc1ccccc1N1CCN(c2cc(C)nc3nc(C)nn23)CC1 | i | 4 | 20% | 8% | 3 | 11
CC(=O)c1c(-c2ccccc2)c2cc(Cl)ccc2n(C)c1=O | ? | -5 | -42% | -16% | 8 | 3
O=c1[nH]nc(CNc2ccc(O)cc2)c2ccccc12 | i | -101* | -53% | -8% | -8 | -22
Cc1c(Cl)cccc1NC(=S)N1CCCN(Cc2ccc(F)cc2)C1 | i | -88* | 0% | 0% | -11 | ?
Cc1ccc(Nc2nc(N)c3ccccc3n2)cc1Cl | ? | -97* | -9% | nt | 12 | 6
COc1ccc(N2CCN(C(=O)C(C)n3nc(C)c4sc5ccccc5c4c3=O)CC2)cc1 (stereo not given) | nt | nt | nt | nt | 7 | nt
CCOC(=O)c1oc2ccc(S(=O)(=O)n3nc(-c4cc(OCC)c(OCC)c(OCC)c4)cc3N)cc2c1C | nt | nt | nt | nt | 1 | nt
COC(=O)c1sccc1S(=O)(=O)N(CC(=O)Nc1ccccc1C)c1ccc(Cl)cc1 | i | nt | nt | -9% | -9 | nt
CC(Oc1ccc2c3c(c(=O)oc2c1)CCCC3)C(=O)NCC1CCC(C(=O)O)CC1 (stereo not given) | i | 34 | 0% | 13% | 7 | 20
CCOC(=O)[C@]12CCC=C1N(Cc1cccc3ccccc13)C(=O)[C@H](CC(=O)NCCC(C)C)C2 | ? | -55* | nt | ? | -10 | -22
CC(C)OC(=O)c1cccc(NC(=O)c2ccccc2)c1 | i | -3 | 14% | 29% | 0 | 40
CC(C)C[C@H]1CNC(=S)N1C[C@H]1CCCN1C[C@H](CC(C)C)N1C[C@H](Cc2ccc(O)cc2)N(CC2CCCCCC2)C1=S | 22µM* | -59* | nt | ? | 11 | 0
CC(NCc1cccs1)C(=O)NC1CCCCC1 (stereo not given) | i | -62* | 4% | 8% | -2 | 11
CC(=O)c1c(CSc2ccccc2)oc2ccc(O)c(CN(C)C)c12 | ? | -85* | -61% | -30% | -9 | 4
O=C(/C=C/c1ccccc1[N+](=O)[O-])N1CCN(c2ccccc2F)CC1 | i | -6 | 30% | 8% | 3 | 3
CC(CN(C)Cc1ccccc1)OC(=O)c1cccc(F)c1 (stereo not given) | i | 12 | 7% | -2% | -33 | -60*
CCOC(=O)C1=C(CSc2nc(C)ccc2C#N)OC(N)=C(C#N)C1c1cccc(OC)c1OC (stereo not given) | i | 13 | -33% | -23% | -20 | 0
O=C(NCCNS(=O)(=O)c1ccc(Cl)cc1)c1cc(OCC(F)(F)F)ccc1OCC(F)(F)F | i | -18 | 8% | -25% | -3 | -14
CCCCNS(=O)(=O)c1cccc(NC(=O)[C@H]2C[C@H](O)[C@@H](CO)O2)c1 | i | 15 | nt | 8% | 1 | -30
CCOc1ccc(C2NC(=O)C(C#N)=C(S)N2c2cccc(C)c2)cc1OC (stereo not given) | i | 5 | 15% | nt | -1 | 1
SMILES | S2 tox | IL1B secr inh | Integrin act MD | ATXN2 expr inh | D3 ag | DRD3 antagonist
COc1ccc(Cl)cc1NC(=S)NCCC(c1ccccc1)c1ccccc1 | i | 5 | -43% | -19% | -21 | -65*
COc1ccc(CNc2nc3nc(C)cc(C)n3n2)cc1OC | i | -4 | -9% | 10% | 5 | -56*
Cc1cc(Cl)c(C(=O)Nc2cccc(C(F)(F)F)c2)c(C)n1 | i | -54* | 3% | ? | -8 | 1
O=C(COc1ccccc1)Nc1cc(S(=O)(=O)N2CCOCC2)ccc1N1CCCC1 | ? | 15 | 2% | 0% | 4 | -2
COC(=O)c1cccnc1-n1c(=O)c2cccnc2n(Cc2cccc(OC)c2)c1=O | i | 13 | 24% | -4% | -3 | 0
CCn1cc(CN2CCCC(C(=O)c3ccc(-c4ccccc4)c(F)c3)C2)cn1 (stereo not given) | ? | -81* | 0% | ? | -24 | -12
CN1CCN(CC(O)COc2ccc(Cl)cc2)CC1 (stereo not given) | ? | 13 | 9% | -15% | 1 | -20
Cc1cc(C)nc(/N=C(\N)Nc2ccc(C)c([N+](=O)[O-])c2)n1 | i | -112* | -36% | 4% | -1 | -2
COc1ccc(S(=O)(=O)N2CCOCC2)cc1NC(=O)COc1cccnc1[N+](=O)[O-] | nt | ? | 26% | -10% | -7 | -63*
COc1ccccc1N1CCN(C(=O)C2CCN(S(=O)(=O)Cc3ccccc3)CC2)CC1 | i | nt | nt | 6% | 3 | nt
O=C(CCCc1nc(-c2ccc(Cl)cc2)no1)Nc1cccnc1 | i | 35 | -52% | -23% | 1 | 13
O=C1NC(Cc2ccc(O)cc2)c2nc3cc(Cl)ccc3c(=O)n2-c2cc(Cl)ccc21 (stereo not given) | ? | -71* | -1% | ? | 15 | 8
C/C(=N/NC(=O)c1ccccc1)C1=C(O)CC(C)(C)CC1=O | i | -2 | 5% | nt | -3 | -14
c1ccc(N=Nc2ccc3cccccc2-3)cc1 | ? | -93* | -47% | 67% | -4 | -24
Nc1nc(Cl)c(C=O)c(N2CCCCC2)n1 | i | -95* | -17% | -1% | 4 | -6
Cc1cccc(NC(=S)NC2CCCCCC2)c1C | i | 32 | -31% | -3% | -8 | -3
Cc1ccc(S(=O)(=O)N2CC3(O)CN(C(=O)OC(C)C)N(C(=O)OC(C)C)CC3(OC(=O)NCc3ccccc3F)C2)cc1 (stereo not given) | 22µM* | -9 | -12% | 0% | 2 | 54
COc1cc(/C=C2\SC(=O)N(CC(=O)Nc3ccccc3F)C2=O)cc(Cl)c1O | i | 31 | -53% | ? | 59* | 154
COc1ccc(-c2cc(C)no2)cc1S(=O)(=O)N1CCN(c2ccccn2)CC1 | i | -77* | 0% | ? | 5 | 10
CCc1cc(OCCCCNCc2ccccc2)ccc1Cl | i | -102* | -51% | -32% | -13 | ?

Source: PubChem (National Center for Advancing Translational Sciences (NCATS))
